High-throughput results as filed in PubChem.
Sampled rows, rich in hits. Any-hit rate of the full collection: about 3.5%.
BoNT F protease: BoNT/F light chain protease inhibitors, primary screen, biochemical, flow cytometry, MLPCN library | AID 588497, 2011 | inhibition, % at 10 µM | 360,000 tested, 0.22% active | Multiplex microsphere protease cleavage assay | Botulinum neurotoxin type F light chain protease (Clostridium botulinum); in the data active = inhibition above about 35%, passing the limit was not always enough; inconclusive = no clear call, values can overlap the other calls; also: plate controls were buffer without enzyme for full effect and enzyme alone for no effect
Anthrax LF inh2: Bacillus anthracis LF protease inhibitors, primary screen, biochemical, multiplex microsphere, MLPCN library | Lethal factor (Bacillus anthracis), P15917 | multiplex microsphere protease cleavage assay | inhibition, % at 10 µM | 360,000 tested, 0.12% active; also: plate controls were buffer without enzyme for full effect and enzyme alone for no effect
Bead autofluor: counter-screen for toxin protease inhibitors: compound fluorescence; fluorescence intensity (test concentration not listed); compound autofluorescence counterscreen, microsphere flow cytometry; hits give high values; 360,000 tested, 3.1% active; in the data active = fluorescence intensity above about 16000; inconclusive = no clear call, values can overlap the other calls
BoNT A protease: BoNT/A light chain protease inhibitors, primary screen, biochemical, flow cytometry, MLPCN library. multiplex microsphere protease substrate cleavage. 360,000 tested, 0.17% active. inhibition, % at 10 µM. Botulinum neurotoxin type A light chain protease (Clostridium botulinum A str. ATCC 3502); also: plate controls were buffer without enzyme for full effect and enzyme alone for no effect
BJeLR lethal: MLPCN primary cell-based screen for lethality selective to Ras in HRASV12 cells. BJeLR (HRASV12) viability, CellTiter-Glo ATP luminescence, 48 h. inhibition, % (test concentration not listed). 300,000 tested, 0.17% active. AID 1554, 2009; in the data active = inhibition above about 50%; inconclusive = no clear call, values can overlap the other calls
Starred values were filed as active, the others as inactive; u = inconclusive; x = no result shown. Rule as the data show it, unless noted: active = inhibition above about 30%; inconclusive = no clear call, values can overlap the other calls; inactive = below that.

SMILES	BoNT F protease	Anthrax LF inh2	Bead autofluor	BoNT A protease	BJeLR lethal
COC(=O)c1ccc(S(=O)(=O)NCCSc2nnc3c4ccccc4n(C)c3n2)cc1	-2	0	23909*	u	10
CC(/C=C/c1ccco1)=N\NC(=O)c1cc(C)[nH]n1	0	-5	23188*	u	10
CCCOc1ccc(-c2nc(C#N)c(N3CCC(C(N)=O)CC3)o2)cc1	-3	-4	19961*	-2	-5
Cc1nnc(SCCC(=O)Nc2nc(-c3ccccc3)ns2)s1	-6	-4	16875*	-2	x
CC(=O)OCC(=O)c1c[nH]c2ccccc12	-6	-3	5991	0	4
O=C(CSc1ncn(-c2ccccc2)n1)Nc1ccc2c(c1)OCCO2	-2	0	24180*	-1	6
COc1ccc(OC2(C)CCN(Cc3ccc(-c4ccccc4)o3)C2)cc1 (stereo unspecified)	-4	-5	3884	0	x
COc1ccc(/C=N/NC(=O)c2ccc(N3CCCC3=O)cc2)cc1	3	-2	u	1	-8
COc1ccc(NC(=O)c2cc(-c3cccnc3)nc3c(C)c(C)ccc23)c(OC)c1	9	0	17562*	9	-11
O=c1c2ccccc2[se]n1-c1ccccc1	38*	4	7730	81*	-1
Cc1cccc(NC(=O)C2CCCN2C(=O)OCC(C)C)c1C (stereo unspecified)	3	-2	21398*	2	6
CCN(CC)C(=O)c1cc(-c2ccc(Br)cc2)on1	1	1	23321*	1	4
COc1ccc(-c2cc(C(F)(F)F)n3nc(C(=O)NCc4ccco4)c(Cl)c3n2)cc1	-7	-5	4424	0	-6
CC(COc1cccc2ccccc12)CN1CCN(C)CC1 (stereo unspecified)	-6	-2	24009*	-2	8
CCN(CC)C(=O)[C@H]1CC(CC(=O)NC(C)(C)C)C(=O)N2CCc3c([nH]c4ccccc34)[C@]12C (stereo partly specified)	-1	-6	3975	0	x
CCCNC(=O)NC1C(NC(=O)NCCC)N(C)C(=O)N1C (stereo unspecified)	-1	-3	2464	0	1
CC1(C)C2CC=C(CN3CCC(O)CC3)C1C2 (stereo unspecified)	0	-2	16149*	u	-4
Cc1ccc(NC(=O)C2=C(C(=O)O)CCCC2)cc1F	2	-9	3446	-1	0
Fc1ccc(CNc2ncnc3c2cnn3-c2ccccc2)cc1	u	2	4065	0	-2
CCCCC(=O)NC(=S)Nc1cccc(C(=O)O)c1	2	-2	3963	1	2
Cc1cc(=O)c2c(=O)[nH][nH]c2[nH]1	-7	-2	3717	0	x
COc1ccc(NC(=O)CN(c2ccc(OC)cc2)S(=O)(=O)c2c(C)nn(C)c2C)cc1	2	-5	4353	-1	-8
CCC(C(=O)N1CCC2(CC1)OCCO2)c1ccccc1 (stereo unspecified)	1	-2	16484*	u	0
COc1cc(C(=O)NCCC(=O)NCCCN2CCCCC2C)cc(OC)c1OC (stereo unspecified)	-4	-4	24313*	-2	10
CCN1CCN(c2nc(-c3ccccn3)nc3ccccc23)CC1	-12	-2	24768*	-6	0
SMILES	BoNT F protease	Anthrax LF inh2	Bead autofluor	BoNT A protease	BJeLR lethal
Cc1ccc(S(=O)(=O)/N=C(\Sc2ccccc2)c2ccccc2)cc1	-6	0	24784*	-2	-22
CCOc1ccc(-c2cc(C(=O)NC3CCCCC3)[nH]n2)c(C)c1	2	-10	3454	1	x
CC(C)CCNC(=O)C(c1ccco1)N(Cc1ccccc1)C(=O)c1snc(C(N)=O)c1N (stereo unspecified)	2	-3	22391*	2	-15
COc1ccc(C(CNC(=O)C2COc3ccccc3O2)N2CCCC2)cc1 (stereo unspecified)	9	-5	9427	-4	x
c1ccc(CN2C3=NCCN3c3ccccc32)cc1	-7	1	2571	0	-8
Cc1ccc(NC(=O)CCC(=O)OCC(F)(F)C(F)F)cc1	2	-2	21194*	u	-2
O=C(NCc1ccncc1)c1cn(-c2ccccc2)nc1-c1cccnc1	-1	1	4307	0	8
CN(C)C(=O)Oc1ccc2ccccc2c1Cl	-3	-3	23669*	-1	-3
Cc1ccc2nc(SCC(=O)c3ccc(Cl)s3)[nH]c2c1	-2	-3	19540*	0	-21
Cn1c(N)c(C(=O)COC(=O)CNC(=O)c2ccccc2F)c(=O)n(C)c1=O	-2	-2	2950	-1	x
CCc1cccc(CC)c1N1C(=O)c2cc(N3CCOCC3)c([N+](=O)[O-])cc2C1=O	-4	-4	2077	0	2
COc1ccc(N2CCN(C(=O)Cc3ncc(C(F)(F)F)cc3Cl)CC2)cc1	-2	-3	23985*	0	1
O=C(COc1ccccc1Br)NCc1ccco1	0	0	16469*	-1	3
COC(CNC(=O)C1CC(=O)N(CCc2ccccc2)C1)OC (stereo unspecified)	-2	1	20271*	-2	0
CC(=O)c1ccc(OC2(C)CCN(Cc3csc4ccccc34)C2)cc1 (stereo unspecified)	-3	-7	4078	0	x
O=C1CC(NNC(=O)c2ccccc2)C(=O)N1 (stereo unspecified)	12	-12	9541	0	12
CCOC(=O)N=S(N)(=O)c1ccccc1 (stereo unspecified)	2	0	20787*	0	-17
Nc1nc(CSc2ncn(-c3ccccc3)n2)cs1	5	1	22447*	4	6
Cc1ccc(F)c(S(=O)(=O)NC(=O)C2(C)CCN2C(=O)Cc2cccs2)c1 (stereo unspecified)	-6	3	3620	0	x
O=C(CC(=O)c1ccccc1)Nc1cccnc1Cl	-4	-3	2082	0	5
O=C(CSc1nc2ccc([N+](=O)[O-])cc2[nH]1)NCCc1ccccc1	3	-2	20820*	6	10
COC(=O)c1sccc1NC(=O)c1ccc(C)o1	-14	-1	4838	0	-13
